Six compounds from PubChem BioAssay (NCI) can be followed below.

The panel holds about 79,000 compounds, 15% with a hit somewhere; the sample as a whole holds those more often. Unmarked numbers belong to inactive results. Activity calls are given as the source filed them. Cut-off read from the data, not from the text of the source: active = growth inhibition above about 70%; inactive = the rest.

Test [1] is described as follows: NCI Yeast Anticancer Drug Screen. Data for the rad50 strain (AID 155).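 Note: 0% = growth of vehicle-only cultures of the same strain.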 The conditions noted are these: S. cerevisiae rad50 strain growth inhibition, stronger effect = higher value. The essentials: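 Growth of the mutant yeast was measured after compound exposure and referenced to vehicle-treated cultures.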
A short description of test [2]: NCI Yeast Anticancer Drug Screen. Data for the mec2-1 strain (AID 157). As to conditions: S. cerevisiae mec2-1 strain, stronger effect = higher value. The essentials:
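Test agents were screened against the mec2-1 yeast strain, with defined DNA repair or cell cycle alteration. Growth was scored as inhibition against vehicle-only controls.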

Test [3] can be described thus: NCI Yeast Anticancer Drug Screen. Data for the sgs1 mgt1 strain (AID 161).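 Note: 0% = growth of cultures given vehicle only.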 The conditions noted are these: S. cerevisiae sgs1 mgt1 strain, stronger effect = higher value. The procedure, abridged:
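Mutant yeast exposed to compound; growth scored against vehicle-only wells.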

Test [4] is described as follows: NCI Yeast Anticancer Drug Screen. Data for the cln2 rad14 strain (AID 165).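 Note: 0% = growth equal to vehicle treated cultures.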 The conditions noted are these: S. cerevisiae cln2 rad14 strain, stronger effect = higher value. The essentials:
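Growth of compound-exposed yeast (cln2 rad14 genotype) measured and expressed as inhibition relative to vehicle.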

Test [5] can be described thus: NCI Yeast Anticancer Drug Screen. Data for the bub3 strain (AID 167). The conditions noted are these: S. cerevisiae bub3 mutant strain, stronger effect = higher value. The essentials:
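Whole-cell yeast assay. The mutant strain was incubated with compounds, and growth inhibition was determined by comparison with vehicle-treated cells.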

Test [6] is described as follows: NCI Yeast Anticancer Drug Screen. Data for the mlh1 rad18 strain (AID 175). The conditions noted are these: S. cerevisiae mlh1 rad18 strain growth inhibition, stronger effect = higher value. The procedure, abridged: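 In this whole-cell yeast screen, a strain with altered DNA damage repair is challenged with compound, and its growth is measured against matched vehicle-treated controls.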

The mark [7] stands for this setting: at 5.0 µM (retest, dose inferred, filed as 0.5).
[8] abbreviates: at 50.0 µM (retest, dose inferred, filed as 5.0).

For `NCC1CCNCC1`, the growth inhibition in test [1] (setting [7]) is 2%; in test [1] (setting [8]), -6%; in test [1] (at 50.0 µM) it was -16.7%; in test [2] (setting [7]) it was -2%; in test [2] (setting [8]), -19%; in test [2] (at 50.0 µM) it was -9.25%. In addition, the growth inhibition in test [3] (setting [7]) was 2%; in test [3] (setting [8]) it was 3%; in test [3] (at 50.0 µM), -15.2%; in test [4] (setting [7]), 0%; in test [4] (setting [8]), -6%; in test [4] (at 50.0 µM), 16%. Besides, the growth inhibition was -5% in test [5] (setting [7]); 1% in test [5] (setting [8]); 3.9% in test [5] (at 50.0 µM); 10% in test [6] (setting [7]); 0% in test [6] (setting [8]); -4% in test [6] (at 50.0 µM).

For `Clc1ccc(C2=Nc3ccccc3SC(c3ccc(Cl)c(Cl)c3)C2)c(Cl)c1` (stereo not drawn), the growth inhibition in test [1] (setting [7]) was 16%; in test [1] (setting [8]), 16%; in test [1] (at 50.0 µM), 64.2%; in test [2] (setting [7]), 12%; in test [2] (setting [8]), 12%; in test [2] (at 50.0 µM) it was 49.3%. Also, the growth inhibition in test [3] (setting [7]) was 1%; in test [3] (setting [8]) it was 1%; in test [3] (at 50.0 µM), 63.3%; in test [4] (setting [7]), 10%; in test [4] (setting [8]), 10%; in test [4] (at 50.0 µM), 40.8%. For the same compound, the growth inhibition was 9% in test [5] (setting [7]); 9% in test [5] (setting [8]); 70.4% (active) in test [5] (at 50.0 µM); 13% in test [6] (setting [7]); 13% in test [6] (setting [8]); 63.7% in test [6] (at 50.0 µM).

Turning to `N#CC1(C#N)C(C#N)(C#N)C12CCC2`, the growth inhibition is 4% in test [1] (setting [7]); 87% (active) in test [1] (setting [8]); 35.2% in test [1] (at 50.0 µM); 6% in test [2] (setting [7]); 88% (active) in test [2] (setting [8]); 49.8% in test [2] (at 50.0 µM). The growth inhibition was 6% in test [3] (setting [7]); 91% (active) in test [3] (setting [8]); 50.6% in test [3] (at 50.0 µM); 0% in test [4] (setting [7]); 65% in test [4] (setting [8]); -2.45% in test [4] (at 50.0 µM). Further, the growth inhibition in test [5] (setting [7]) was 7%; in test [5] (setting [8]), 96% (active); in test [5] (at 50.0 µM) it was 70% (active); in test [6] (setting [7]), 2%; in test [6] (setting [8]) it was 96% (active); in test [6] (at 50.0 µM), 83.8% (active).

For the compound `Cc1cc(NC(=S)SCc2ccc(Cl)cc2)ccc1Br`, the growth inhibition is 35% in test [1] (setting [7]); 98% (active) in test [1] (setting [8]); 91.3% (active) in test [1] (at 50.0 µM); 26% in test [2] (setting [7]); 99% (active) in test [2] (setting [8]); 92.7% (active) in test [2] (at 50.0 µM). The growth inhibition in test [3] (setting [7]) was 47%; in test [3] (setting [8]) it was 99% (active); in test [3] (at 50.0 µM), 91.3% (active); in test [4] (setting [7]), 37%; in test [4] (setting [8]), 99% (active); in test [4] (at 50.0 µM), 88.8% (active). Further, the growth inhibition in test [5] (setting [7]) was 55%; in test [5] (setting [8]), 100% (active); in test [5] (at 50.0 µM) it was 91.2% (active); in test [6] (setting [7]) it was 25%; in test [6] (setting [8]), 99% (active); in test [6] (at 50.0 µM), 91.2% (active).

With `COc1ccc(NNC(=O)c2ccccc2)cc1`, the growth inhibition in test [1] (setting [7]) is 29%; in test [1] (setting [8]), 97% (active); in test [1] (at 50.0 µM), 96.3% (active); in test [2] (setting [7]) it was 9%; in test [2] (setting [8]), 95% (active); in test [2] (at 50.0 µM), 97.5% (active). Also, the growth inhibition was 13% in test [3] (setting [7]); 98% (active) in test [3] (setting [8]); 96.3% (active) in test [3] (at 50.0 µM); 3% in test [4] (setting [7]); 97% (active) in test [4] (setting [8]); 96.8% (active) in test [4] (at 50.0 µM). Also, the growth inhibition was -9% in test [5] (setting [7]); 98% (active) in test [5] (setting [8]); 98.2% (active) in test [5] (at 50.0 µM); 13% in test [6] (setting [7]); 98% (active) in test [6] (setting [8]); 97.7% (active) in test [6] (at 50.0 µM).

As to `Cc1ccc(C(=O)/C=C/c2ccccc2)cc1`, the growth inhibition in test [1] (setting [7]) was 8%; in test [1] (setting [8]), 42%; in test [1] (at 50.0 µM) it was 52%; in test [2] (setting [7]) it was -6%; in test [2] (setting [8]) it was 14%; in test [2] (at 50.0 µM) it was 13.7%. Moreover, the growth inhibition was 1% in test [3] (setting [7]); 38% in test [3] (setting [8]); 36.6% in test [3] (at 50.0 µM); 0% in test [4] (setting [7]); -22% in test [4] (setting [8]); -22% in test [4] (at 50.0 µM). In addition, the growth inhibition in test [5] (setting [7]) was 6%; in test [5] (setting [8]) it was 19%; in test [5] (at 50.0 µM) it was 9.3%; in test [6] (setting [7]) it was 2%; in test [6] (setting [8]), 24%; in test [6] (at 50.0 µM) it was 82.1% (active).
